This is part of a sample that, as a whole, favours compounds with a hit. Of some 83,000 tested, about 20% had one in any assay.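 Values shown are percent growth following 48 h exposure of cells in 96-well plates to a single concentration of compound; below 10 was considered active.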 Active and inactive are the calls of the source.
Key:
Assay in all cases: NCI-60 one-dose screen, 48 h (100 = growth as untreated, 0 = no growth, -100 = all killed)
Conditions in all cases: 10 µM unless noted
[1] = tested on: NCI-H23 lung
[2] = tested on: NCI-H226 lung
[3] = tested on: NCI-H322M lung
[4] = tested on: HOP-62 NSCLC
[5] = tested on: NCI-H460 lung
[6] = tested on: HOP-92 NSCLC
[7] = tested on: NCI-H522 lung
[8] = tested on: 786-0 renal
[9] = tested on: COLO 205 colon
[10] = tested on: DU-145 prostate
[11] = tested on: K-562 leukemia
[12] = tested on: MALME-3M melanoma
[13] = tested on: MDA-MB-231 breast
[14] = tested on: RXF 393 renal
[15] = tested on: SF-268 CNS
[16] = tested on: SF-295 CNS
[17] = tested on: SF-539 CNS
[18] = tested on: UACC-257 melanoma
[19] = tested on: M14 melanoma
[20] = tested on: A549/ATCC NSCLC

Measured: growth

Cc1ccc(C(=O)Nc2cc(-n3ccnc3C)cc(C(F)(F)F)c2)cc1C#Cc1cnc2cccnn12
active: [1] -26.1% | [2] -33.1% | [4] -7.58% | [5] 5.86% | [6] -31.5% | [7] -29.1% | [8] 6.68% | [9] -19.9% | [11] -3.69% | [12] -35.6% | [13] -37.5% | [14] -54.6% | [16] -60.9% | [17] -81.8% | [18] 3.43% | [19] -20%
inactive: [3] 21% | [10] 18.6% | [15] 25.7%

COc1c(B(O)O)cc(F)cc1-c1nc2c(F)cc3[nH]ncc3c2c2c1CCCC2
active: [1] 5.45% | [2] 4.1% | [5] 2.44% | [7] 5.36% | [9] -16% | [13] 3.96% | [14] -45.4% | [17] -44%
inactive: [3] 12.6% | [4] 16.8% | [6] 17.2% | [8] 29.2% | [10] 14.6% | [11] 38.8% | [12] 50.9% | [15] 30.3% | [16] 15.2% | [18] 40% | [19] 38.2%

Cc1ccc(S(=O)(=O)N(CCn2ccnc2[N+](=O)[O-])CCn2ccnc2[N+](=O)[O-])cc1
inactive: [1] 104% | [2] 100% | [3] 107% | [4] 108% | [5] 109% | [6] 106% | [7] 91.5% | [20] 102% | [8] 101% | [9] 111% | [10] 106% | [11] 95.7% | [12] 111% | [13] 104% | [14] 84.3% | [15] 111% | [16] 109% | [17] 97.6% | [18] 108% | [19] 97.6%

CC(=O)c1ccc2c(N)c(C(=O)Nc3ccc(C(F)(F)F)cc3)sc2n1
inactive: [1] 41.7% | [2] 59.1% | [3] 83.2% | [4] 58.6% | [5] 72.8% | [6] 67.1% | [7] 59.8% | [8] 78.1% | [9] 83.4% | [10] 82.2% | [11] 20% | [12] 26.4% | [13] 68.3% | [14] 85.8% | [15] 85.2% | [16] 38.1% | [17] 71.1% | [18] 59.5% | [19] 58.3%

CN(CCSSCCN1CCOCC1)C(=O)Oc1cc2c(c3ccccc13)[C@H](CCl)CN2C(=O)c1cc2cc(OCCCN3CCC3)ccc2[nH]1
active: [1] -67.5% | [2] -11.7% | [3] -3.1% | [4] -64.7% | [5] -23.3% | [6] -14.1% | [7] -66.4% | [8] -35% | [9] -74% | [10] -70.8% | [11] -34.6% | [12] -79.5% | [13] -23.7% | [14] -77.4% | [15] 3.42% | [16] 1.02% | [17] -86.2% | [18] -17.1%

O=C(NN1C(=O)/C(=C/C=C/c2ccc([N+](=O)[O-])o2)SC1=S)c1ccc(O)cc1
active: [1] -85.7% | [2] -86.3% | [3] -78.5% | [4] -99.5% | [5] -54% | [6] -81% | [7] -98.1% | [20] -81.5% | [8] -90.4% | [9] -94.8% | [10] -100% | [11] 0.602% | [12] -97.9% | [13] -95.9% | [14] -86.2% | [15] -74.3% | [16] -85.6% | [17] -100% | [18] -90.4% | [19] -81.9%

COc1cc(NC(=O)C(C)C)ccc1C(=O)NC(=S)Nc1ccc(S(N)(=O)=O)cc1
inactive: [1] 102% | [2] 115% | [3] 99.7% | [4] 91.6% | [5] 107% | [6] 78% | [7] 76.3% | [20] 106% | [8] 79.6% | [9] 118% | [10] 106% | [11] 108% | [12] 94.4% | [13] 93.1% | [14] 88.7% | [15] 80.8% | [16] 84.2% | [17] 88.9% | [18] 101% | [19] 106%

CC1=C(C(=O)Nc2ccccc2)C(c2cccc3ccccc23)n2c(nc3ccccc32)N1 (centres undefined)
inactive: [1] 76.7% | [3] 44% | [5] 27.6% | [7] 63.6% | [9] 95.2% | [10] 29% | [11] 82.9% | [12] 43.8% | [13] 53.8% | [14] 13.9% | [15] 19.8% | [16] 32.2% | [17] 43.8% | [18] 45.1% | [19] 65.7%
active: [2] -39.8% | [4] -61.9% | [6] 1.76% | [8] 6.29%

COc1cc2cc(C(=O)N3C[C@@H](CCl)c4c3cc(OC(=O)N(CCC(=O)N3CCN(C)CC3)C3CCCCC3)c3ccccc43)[nH]c2c(OC)c1OC
active: [1] -86.8% | [2] -11.1% | [3] -28.6% | [4] -55.7% | [5] -73.1% | [6] -71% | [7] -82% | [8] -96% | [9] -66.7% | [10] -73.5% | [11] -20.6% | [12] -97.6% | [13] -61.4% | [14] -93.3% | [15] -41.5% | [16] -68.3% | [17] -93% | [18] -78.6% | [19] -84.5%

CN1CCN(C(=O)CCN(C(=O)Oc2cc3c(c4ccccc24)[C@H](CCl)CN3C(=O)c2cc3cc(OCCCN4CCC4)ccc3[nH]2)[C@H]2CCSSC2)CC1
active: [1] -73.3% | [2] -17.9% | [3] -48% | [4] -77.4% | [5] 2.93% | [6] -32.1% | [7] -74.4% | [8] -90.8% | [9] -80% | [10] -84.3% | [11] -42.9% | [12] -86.8% | [13] -89.6% | [14] -86.7% | [15] -50.4% | [16] -71% | [17] -94% | [18] -77.9% | [19] -62.5%

O=C(N=Nc1c(O)[nH]c2ccc(Cl)cc12)c1ccc2nc(-c3ccc(Cl)cc3)[nH]c2c1
inactive: [2] 51.1% | [3] 31.4% | [5] 11.8% | [18] 57.8%
active: [1] -71.5% | [4] -37.9% | [6] -0.983% | [7] -26.9% | [8] -72.6% | [9] -17.6% | [10] 5.09% | [11] 8.93% | [12] -1.72% | [13] -79.9% | [14] -27.7% | [15] 0.662% | [16] -12.5% | [17] -93.6% | [19] -6.49%

CCCN(CCC)S(=O)(=O)c1ccc(C(=O)O)cc1.CCCN(CCC)S(=O)(=O)c1ccc(C(=O)O)cc1.[Cl][Pt+2][Cl].[NH2-].[NH2-]
inactive: [2] 23.2% | [3] 42.6% | [4] 30.4% | [8] 14% | [10] 13.2% | [15] 17.5% | [16] 32.9% | [17] 15.6% | [19] 33%
active: [1] -44.1% | [5] 0.596% | [6] 5.16% | [7] -54.9% | [9] -57.7% | [11] 9.96% | [12] -98.1% | [13] -22.8% | [14] -59.6% | [18] -0.891%

O=C(NC(=S)N1CCN(c2ncnc3c2cnn3-c2ccccc2)CC1)c1ccc(Br)cc1
inactive: [1] 64.4% | [2] 60.6% | [3] 75.4% | [4] 37.4% | [5] 69.2% | [6] 47.2% | [7] 60.9% | [20] 80.6% | [8] 72% | [9] 98.7% | [10] 87.3% | [11] 61.4% | [12] 53.4% | [13] 75.4% | [14] 69.1% | [15] 58.5% | [16] 48.3% | [18] 88.7% | [19] 83.1%
active: [17] -17.5%

N#CC1=C(c2ccco2)Nc2c(c(-c3ccccc3)nn2-c2ccccc2)C12C(=O)Nc1ccc(Br)cc12 (centres undefined)
inactive: [1] 70.6% | [2] 67.2% | [3] 86.9% | [4] 10.5% | [6] 52.4% | [7] 31.8% | [8] 43.4% | [9] 86.9% | [10] 70.5% | [11] 21.2% | [12] 90.7% | [13] 33.2% | [14] 70.2% | [15] 49.1% | [16] 72.5% | [18] 73.1% | [19] 42%
active: [5] 1.16% | [17] -33%

O=C(CSc1nnc(-c2ccc(-c3nc4ccc(Cl)cc4[nH]3)cc2)o1)Nc1ccccc1
inactive: [3] 37.6% | [9] 75.9% | [11] 12.3% | [15] 49.1% | [16] 75.7% | [18] 47.7%
active: [1] -41.5% | [2] -23.7% | [4] -27.1% | [5] -48.7% | [6] 2.36% | [7] -3.89% | [20] -31.9% | [8] -59% | [10] 6.69% | [12] 2.32% | [13] -52% | [14] -40.6% | [17] -92.8% | [19] 4.09%

COc1ccc(N=Nc2c(N)nn3c(-c4ccc(F)cc4)ccnc23)cc1
inactive: [1] 43.7% | [2] 87.8% | [3] 84.3% | [4] 34.6% | [5] 64.7% | [6] 100% | [7] 86.5% | [20] 43% | [8] 92.3% | [9] 94.4% | [10] 79.9% | [11] 71.9% | [12] 40.4% | [13] 77.2% | [14] 106% | [15] 83.5% | [16] 87.7% | [17] 67.5% | [18] 81.8% | [19] 51.3%

— PubChem BioAssay (NCI)
